IDE exosite FP: exo-site inhibitors of human IDE, primary screen, biochemical, fluorescence anisotropy, probe displacement; purified IDE, FL-6b probe fluorescence polarization; active compounds read low; z-score at 20 µM; Insulin-degrading enzyme (Homo sapiens), P14735; 17,000 compounds, 6.3% hits; AID 1259349, 2017;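 active = z-score of -3 or lower, meaning strong loss of probe binding signal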;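 note: His-tagged human IDE residues 42-1019 made in E. coli with 30 nM FL-6b probe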
Target sequence (P14735 42-1019 limits assumed): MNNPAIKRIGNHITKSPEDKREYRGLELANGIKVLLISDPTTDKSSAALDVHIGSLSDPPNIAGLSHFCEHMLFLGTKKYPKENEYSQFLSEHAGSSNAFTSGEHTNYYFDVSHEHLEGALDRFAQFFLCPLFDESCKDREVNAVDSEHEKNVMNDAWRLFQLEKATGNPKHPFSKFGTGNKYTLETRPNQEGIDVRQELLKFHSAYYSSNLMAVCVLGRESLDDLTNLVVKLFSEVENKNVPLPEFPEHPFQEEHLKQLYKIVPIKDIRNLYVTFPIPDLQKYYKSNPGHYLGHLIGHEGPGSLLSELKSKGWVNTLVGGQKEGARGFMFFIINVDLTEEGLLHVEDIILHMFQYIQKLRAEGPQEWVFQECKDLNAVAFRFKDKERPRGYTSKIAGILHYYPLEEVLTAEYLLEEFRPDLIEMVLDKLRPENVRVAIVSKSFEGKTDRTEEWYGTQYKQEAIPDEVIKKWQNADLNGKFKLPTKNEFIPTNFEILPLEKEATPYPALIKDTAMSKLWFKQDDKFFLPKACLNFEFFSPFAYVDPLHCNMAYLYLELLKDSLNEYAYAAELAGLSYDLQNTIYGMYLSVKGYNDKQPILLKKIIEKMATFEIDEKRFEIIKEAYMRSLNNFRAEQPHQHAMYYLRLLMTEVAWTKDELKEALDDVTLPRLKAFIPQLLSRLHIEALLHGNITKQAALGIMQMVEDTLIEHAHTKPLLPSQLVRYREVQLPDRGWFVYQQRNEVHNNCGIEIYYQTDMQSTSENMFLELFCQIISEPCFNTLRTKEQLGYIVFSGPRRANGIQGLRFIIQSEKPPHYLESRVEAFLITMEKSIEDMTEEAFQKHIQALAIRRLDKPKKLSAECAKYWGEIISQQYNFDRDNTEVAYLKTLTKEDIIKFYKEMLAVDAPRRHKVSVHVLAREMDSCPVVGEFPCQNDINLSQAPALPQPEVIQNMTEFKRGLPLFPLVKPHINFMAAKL
Hits are given with their value; ! = not active in a repeat. Only a selection was taken, and hits are over-represented in it overall.

How did CN1c2ccc(C#Cc3cccnc3)cc2[C@@H]2[C@@H](CCN2C(=O)c2cccc(F)c2)[C@H]1CO do in these assays?
IDE exosite FP: inactive

What do the screens show for `Cc1cccc(-c2ccc([C@H]3[C@H](CO)N4CCCCN(Cc5cncnc5)C[C@@H]34)cc2)c1`?
IDE exosite FP: -7.37

Results for Cc1cccc(-c2ccc([C@H]3[C@@H](CO)N4CCCCN(Cc5ccncc5)C[C@H]34)cc2)c1 ?
IDE exosite FP: -5.9

Results for Cc1cccc(-c2ccc([C@H]3[C@@H](CO)N4CCCCN(Cc5cncnc5)C[C@@H]34)cc2)c1 ?
IDE exosite FP: inactive

What do the screens show for `CCC(=O)N1CCCCN2[C@@H](CO)[C@@H](c3ccc(-c4cccc(C#N)c4)cc3)[C@@H]2C1`?
IDE exosite FP: inactive

How did O=C(C1CCOCC1)N1CC(=O)N2[C@@H](CO)[C@H](c3ccc(C#Cc4cccc(F)c4)cc3)[C@@H]2C1 do in these assays?
IDE exosite FP: -6.61

Results for C[C@@H]1CCCn2cc(nn2)COCCNC1=O ?
IDE exosite FP: inactive

How did COc1ccc(-c2ccc([C@H]3[C@H](CO)N4CCCCN(C(=O)c5ccc(F)cc5)C[C@@H]34)cc2)cc1 do in these assays?
IDE exosite FP: inactive

What do the screens show for `O=C(Nc1ccccc1F)N1CCCCN2[C@H](C1)[C@@H](c1ccc(C#Cc3cccnc3)cc1)[C@@H]2CO`?
IDE exosite FP: -5.1

How did C/C=C/c1ccc([C@H]2[C@@H](CO)N(S(C)(=O)=O)[C@@H]2CN(CC)C(=O)CC)cc1 do in these assays?
IDE exosite FP: inactive

How did COc1cccc(S(=O)(=O)N2C[C@@H]3N[C@H](C2)C3c2ccc(-c3ccccc3C)cc2)c1 (some centres not stated) do in these assays?
IDE exosite FP: -9.9!

How did O=C(Nc1cc(F)ccc1F)N1CC(=O)N2[C@H](CO)[C@@H](c3ccc(-c4ccccc4)cc3)[C@@H]2C1 do in these assays?
IDE exosite FP: inactive

Results for O=C(CC1CC1)N1CC(=O)N2[C@H](CO)[C@@H](c3ccc(C#Cc4ccc(F)cc4)cc3)[C@@H]2C1 ?
IDE exosite FP: inactive

Results for COc1cccc(NC(=O)Nc2ccc3c(c2)C(=O)N(C)C[C@@H](OC)[C@@H](C)CN(CC2CC2)[C@H](C)CO3)c1 ?
IDE exosite FP: inactive

Results for COc1cccc(-c2ccc([C@H]3[C@@H](CO)N4C(=O)CN(C(=O)CN5CCOCC5)C[C@@H]34)cc2)c1 ?
IDE exosite FP: -3.5

Results for COCC(=O)N1CCCCN2[C@H](C1)[C@@H](c1ccc(-c3ccc(OC)cc3)cc1)[C@@H]2CO ?
IDE exosite FP: inactive

How did N#C[C@H]1[C@@H](c2ccc(-c3ccccc3F)cc2)[C@H](CO)N1C(=O)C1CC1 do in these assays?
IDE exosite FP: inactive

What do the screens show for `Cc1ccc(-c2ccc([C@@H]3[C@@H](CO)N4CCCCN(Cc5cncnc5)C[C@@H]34)cc2)cc1`?
IDE exosite FP: inactive

Results for CC(C)CC#Cc1ccc([C@@H]2[C@@H](CO)N3C(=O)CN(C(=O)c4ccc5c(c4)OCO5)C[C@H]23)cc1 ?
IDE exosite FP: inactive

How did O=C(NC[C@H]1[C@H](c2ccccc2)[C@H](CO)N1Cc1ccccn1)C1CCCC1 do in these assays?
IDE exosite FP: inactive

What do the screens show for `O=C(c1ccncc1)N1CCCCN2[C@@H](CO)[C@@H](c3ccc(-c4ccccc4)cc3)[C@@H]2C1`?
IDE exosite FP: inactive

How did CC(=O)N1CC2(C1)[C@H](c1ccccc1)[C@@H](CO)N2Cc1ccccc1 do in these assays?
IDE exosite FP: inactive

What do the screens show for `CCCC#Cc1ccc([C@H]2[C@H]3CN(C(=O)CN4CCOCC4)CC(=O)N3[C@H]2CO)cc1`?
IDE exosite FP: inactive

Results for CC(C)C#Cc1ccc([C@@H]2[C@H](CO)N3C(=O)CN(C(=O)c4ccccn4)C[C@@H]23)cc1 ?
IDE exosite FP: inactive

Results for Cc1cccc(S(=O)(=O)N2C[C@@H]3N[C@H](C2)C3c2ccc(-c3ccccc3F)cc2)c1 (some centres not stated) ?
IDE exosite FP: inactive

How did C[C@H]1CN([C@@H](C)CO)C(=O)c2cc(Br)cnc2O[C@H]1CN(C)Cc1ccc(Oc2ccccc2)cc1 do in these assays?
IDE exosite FP: -3.5

How did COc1ccccc1-c1ccc([C@@H]2[C@@H](CO)N(C(=O)CN(C)C)[C@H]2C#N)cc1 do in these assays?
IDE exosite FP: -15

How did COc1cccc(-c2ccc([C@H]3[C@H]4CN(Cc5cncnc5)CCCCN4[C@H]3CO)cc2)c1 do in these assays?
IDE exosite FP: inactive

Results for O=C(CN1CCOCC1)N1CC(=O)N2[C@H](CO)[C@@H](c3ccc(-c4cccc(F)c4)cc3)[C@@H]2C1 ?
IDE exosite FP: inactive

What do the screens show for `COCC(=O)NC[C@H]1[C@@H](c2ccccc2)[C@@H](CO)N1C(C)=O`?
IDE exosite FP: inactive

How did O=C(C[C@H]1CC[C@@H](NS(=O)(=O)c2ccccc2F)[C@@H](CO)O1)NCCCN1CCOCC1 do in these assays?
IDE exosite FP: inactive

What do the screens show for `COc1ccc2c3c([nH]c2c1)[C@@H](CO)N(C(=O)C1CCOCC1)CC31CCN(Cc2cccc(F)c2)CC1`?
IDE exosite FP: inactive

How did C/C=C/c1ccc([C@H]2[C@H](CO)N3C(=O)CN(C(=O)Cc4cccnc4)C[C@@H]23)cc1 do in these assays?
IDE exosite FP: inactive

Results for COc1ccc(-c2ccc([C@@H]3[C@H](CO)N4CCCCN(C(=O)c5ccc(F)cc5)C[C@@H]34)cc2)cc1 ?
IDE exosite FP: inactive

What do the screens show for `COc1ccc(C#Cc2ccc([C@H]3[C@H](CO)N4C(=O)CN(C(=O)c5cccnc5)C[C@@H]34)cc2)cc1`?
IDE exosite FP: inactive

Results for O=C(c1cccnc1)N1CCCCN2[C@H](C1)[C@@H](c1ccc(C#Cc3ccccn3)cc1)[C@@H]2CO ?
IDE exosite FP: -3.8

What do the screens show for `COc1ccc2c3c(n(C)c2c1)[C@H](CO)N(C(=O)C1CCOCC1)CC31CCN(C(=O)c2ccncc2)CC1`?
IDE exosite FP: inactive

How did CCS(=O)(=O)N1CC2(CN(C)[C@@H](CO)c3c2c2ccc(OC)cc2n3C)C1 do in these assays?
IDE exosite FP: inactive

How did CCCNC(=O)NC[C@H]1[C@H](c2ccc(C3=CCCCC3)cc2)[C@@H](CO)N1C(C)=O do in these assays?
IDE exosite FP: inactive

Results for CCC(=O)N1CC(=O)N2[C@@H](CO)[C@H](c3ccc(C#CC(C)C)cc3)[C@@H]2C1 ?
IDE exosite FP: inactive

How did OC[C@@H]1[C@@H](c2ccc(C#Cc3ccccc3F)cc2)[C@H]2CN(CC3CCOCC3)CCCCN12 do in these assays?
IDE exosite FP: inactive

What do the screens show for `CC(C)C#Cc1ccc([C@@H]2[C@@H](CO)N3C(=O)CN(C(=O)Cc4ccccc4)C[C@H]23)cc1`?
IDE exosite FP: inactive

How did CCCC#Cc1ccc([C@H]2[C@H](CO)N3C(=O)CN(C(=O)NCCC)C[C@@H]23)cc1 do in these assays?
IDE exosite FP: inactive

What do the screens show for `O=C(Nc1ccccc1)N1CC(=O)N2[C@H](CO)[C@H](c3ccc(-c4ccc(F)cc4)cc3)[C@@H]2C1`?
IDE exosite FP: inactive

How did CS(=O)(=O)N1CCCCN2[C@H](C1)[C@H](c1ccc(C3=CCCC3)cc1)[C@@H]2CO do in these assays?
IDE exosite FP: inactive

What do the screens show for `Cc1ccccc1-c1ccc([C@H]2[C@H](CO)N3CCCCN(S(=O)(=O)c4cn(C)cn4)C[C@@H]23)cc1`?
IDE exosite FP: -7.1
